Measured potencies and affinities stand elsewhere. Active and inactive are the calls of the source.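 How the source made its calls: active means fluorescent signal decreased by at least 40%; inconclusive means no clear call, values can overlap the other calls; inactive means the rest, including activity opposite to the expected direction.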
Assay: fibronectin fibrillogenesis inhibitors in fibroblasts, dose response, AH1F cells, Alexa488-fibronectin fluorescence, cherry-pick, set 2 (AID 1117283);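 further: AH1F fibroblasts given Alexa488-labelled fibronectin at 24 nM final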
Settings: Alexa488-fibronectin deposition fluorescence, overnight; series mostly up to 35 µM

| SMILES | outcome |
| --- | --- |
| C[C@H](CO)N1C[C@H](C)[C@@H](CN(C)Cc2ccc(-c3ccccc3)cc2)Oc2ccc(NC(=O)CCCN(C)C)cc2C1=O | inactive |
| N#Cc1ccc(-c2ccc3c(c2)[C@H]2[C@H](CCN2S(=O)(=O)c2cccc(F)c2)[C@H](CO)N3)cc1 | inactive |
| CN(C)c1ccc(-c2ccnc3c2CC(C)(C(=O)NCC2CC2)O3)cc1 (configuration not stated) | inactive |
| CO[C@H]1CN(C)C(=O)c2cc(NC(=O)Nc3ccc(C(F)(F)F)cc3)ccc2OC[C@H](C)NC[C@H]1C | inactive |
| CC(C)(C)c1cc(Cl)c(O)c(NC(=S)NC(=O)c2cccnc2)c1 | inactive |
| C[C@H](CO)N1C[C@H](C)[C@@H](CN(C)C(=O)Nc2cccc3ccccc23)Oc2c(NC(=O)Nc3ccc(C(F)(F)F)cc3)cccc2C1=O | inactive |
| O=C(Nc1ccccc1F)N1C[C@H]2[C@@H](c3ccccc31)[C@@H](CO)N2C(=O)C1CC1 | inactive |
| COc1ccc(C)cc1N(CC(=O)Nc1cccc(N(C)S(C)(=O)=O)c1)S(C)(=O)=O | inactive |
| C[C@@H]1CN([C@H](C)CO)C(=O)c2cc(-c3ccccc3)cnc2O[C@H]1CN(C)C(=O)c1cccc(F)c1 | inactive |
| C[C@@H]1CN([C@@H](C)CO)C(=O)c2cc(NC(=O)C3CCCCC3)ccc2O[C@H]1CN(C)Cc1ccc(-c2ccccc2)cc1 | inactive |
| CC(C)(C)[S@@](=O)N1Cc2cc(C(=O)NCc3ccccc3F)nc(-c3cccc(-c4cncnc4)c3)c2[C@H]1CCO | inactive |
| C[C@@H]1CN([C@@H](C)CO)C(=O)c2cc(-c3ccncc3)cnc2O[C@@H]1CN(C)C(=O)Cc1cccnc1 | inactive |
| N#Cc1ccc(-c2ccc3c(c2)[C@@H]2[C@@H](CCN2S(=O)(=O)c2cccc(F)c2)[C@@H](CO)N3)cc1 | inactive |
| C[C@H](CO)N1C[C@H](C)[C@H](CN(C)Cc2ccccc2)Oc2ncc(-c3ccccc3)cc2C1=O | inactive |
| C[C@@H]1CN([C@@H](C)CO)C(=O)c2cc(-c3ccccc3)cnc2O[C@@H]1CN(C)Cc1ccccc1 | inactive |
| N#C[C@@H]1[C@@H](c2ccccc2C2=CCCCC2)[C@H](CO)N1S(=O)(=O)c1ccccc1 | inactive |
| COC(=O)c1c(NC(=O)CN2CCN(c3ccccc3Cl)CC2)sc(C)c1C | inactive |
| Cn1cnc(S(=O)(=O)N2CCN(c3ccccc3)CC2)c1 | inactive |
| O=C(CCC(=O)c1cccs1)NCc1cccnc1 | inactive |

| SMILES | outcome |
| --- | --- |
| COc1ccccc1CC(=O)OC(C)C(=O)Nc1ccc(S(=O)(=O)N2CCCCC2)cc1 (configuration not stated) | inactive |
| O=C(c1cccnc1)N1C[C@@H]2[C@H](c3ccccc31)[C@@H](CO)N2CC1CCCC1 | inactive |
| CSc1ccccc1C(=O)C1CCCN(C(=O)CCc2cccnc2)C1 (configuration not stated) | inactive |
| C[C@H]1CN([C@@H](C)CO)C(=O)c2cc(NC(=O)CCCN(C)C)ccc2O[C@H]1CN(C)Cc1ccc(-c2ccccc2)cc1 | inactive |
| C[C@@H](O)C#Cc1ccc2c(c1)O[C@@H](CN(C)C)[C@@H](C)CN([C@@H](C)CO)S2(=O)=O | inactive |
| Cn1cc([N+](=O)[O-])c(C(=O)Nc2cc(Oc3ccccc3)cc([N+](=O)[O-])c2)n1 | inactive |
| C[C@@H]1CN([C@H](C)CO)C(=O)c2cccc(NC(=O)Nc3ccc(C(F)(F)F)cc3)c2O[C@H]1CN(C)C(=O)Nc1cccc2ccccc12 | inactive |
| Cc1ccc(S(=O)(=O)N2CC[C@@H]3[C@H](CO)Nc4ccc(-c5cccc(C(=O)N(C)C)c5)cc4[C@@H]32)cc1 | inactive |
| O=S(=O)(c1cccc(F)c1)N1CC[C@H]2[C@H](CO)Nc3ccc(-c4cccc(F)c4)cc3[C@H]21 | inactive |
| COc1ccc(S(=O)(=O)N2CCCCC2c2cc(C(=O)Nc3ccc4c(c3)OCO4)no2)cc1 (configuration not stated) | inactive |
| C[C@@H]1CN([C@@H](C)CO)C(=O)c2cc(-c3ccccc3)cnc2O[C@@H]1CN(C)C(=O)c1cccc(F)c1 | inactive |
| CO[C@@H]1CN(C)C(=O)c2cc(NC(=O)Nc3ccc(Cl)c(Cl)c3)ccc2OC[C@H](C)NC[C@@H]1C | inactive |
| CC(C)NC(=O)N(C)C[C@H]1Oc2ccc(NC(=O)CCN3CCOCC3)cc2C(=O)N([C@H](C)CO)C[C@@H]1C | inactive |
| Nc1c(C(=O)NCc2ccco2)nnn1Cc1ccccc1 | inactive |
| C[C@H](O)C#Cc1ccc2c(c1)O[C@@H](CN(C)C)[C@H](C)CN([C@H](C)CO)S2(=O)=O | inactive |
| O=S(=O)(c1cccc(F)c1)N1CC[C@@H]2[C@H]1c1cc(-c3cccc(F)c3)ccc1N[C@@H]2CO | inactive |
| O=C(c1cccnc1)N1C[C@H]2[C@@H](c3ccccc31)[C@@H](CO)N2CC1CCCC1 | inactive |
| CO[C@@H]1CN(C)C(=O)c2ccc(NC(=O)c3ccc(-c4ccccc4)cc3)cc2OC[C@H](C)NC[C@H]1C | inactive |
